# Many of the other results were omitted from the sample, so the strongest signals are more common in it than they were.
# B1: Lmo1413 (Listeria monocytogenes), Q8Y783 (protein)
# chain: MKHAKKSLFTFIIFMTILSITFNPFSAKAAPLMLNLPAPQVDQLYIGDDYITGKLQQEVPMHYPGNAAYVLFNNKQYNITDYTVENDVNFRLKLPKTLEAGDTLNYFTITGNVLDPVAYPGQESYKLAGPFSPIEKANIQVNYVDETNQTLATSDTLSGKLGETYTTSPKAIDGYQVKETPTNATGTYTTNTETIQINYVYEKTAVEGANVSVEYINEATNESIAPTETLSGKIGTTFQAEVKEIDGYELSQVPSNQSGTYTDQTQSVIFKYKKITTPDEVAKDVTVTYKDTKGNQLADPVILKGDIGSTFETEAKSFKGYKLTKTPSNHSSVFTSDSQEVEYVYSKDDAVITPPVTPVNPDKPIINPVKPVNPATSTVPNKNISKKNTTKTVNQTGKTSTALQLPKTGDSENNLPLIIGVSLLISGVYIFTTRRKRVK
# Tests used:
# Test in all cases: glycan array binding signal (z-score within array); higher = stronger binding
# Conditions in all cases: glycan notation: IUPAC condensed, linker removed
# [1] = molecular target: Gal(a1-3)Gal
# Summary of the method: (§1)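 The Consortium for Functional Glycomics database supplied 3228 glycan arrays, of which those lacking an available protein sequence were dropped. The binding signal, a within-array Z-score, was averaged across arrays of the same protein sequence and across linkers. Negative scores can be read as non-binding.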
# [2] = molecular target: Gal(a1-3)Gal(b1-4)[Fuc(a1-3)]GlcNAc(b1-2)Man(a1-3)[Gal(a1-3)Gal(b1-4)[Fuc(a1-3)]GlcNAc(b1-2)Man(a1-6)]Man(b1-4)GlcNAc(b1-4)GlcNAc
# Summary of the method: as §1
# [3] = molecular target: Gal(a1-3)GalNAc
# Summary of the method: as §1
# [4] = molecular target: Gal(b1-3)GalNAc(b1-3)Gal(a1-4)Gal(b1-4)Glc
# Summary of the method: as §1
# [5] = molecular target: Gal(b1-3)GlcNAc(b1-2)Man(a1-3)[Gal(b1-3)GlcNAc(b1-2)Man(a1-6)]Man(b1-4)GlcNAc(b1-4)GlcNAc
# Summary of the method: as §1
# [6] = molecular target: Gal(b1-3)GlcNAc(b1-3)Gal(b1-3)GlcNAc
# Summary of the method: as §1
# [7] = molecular target: Gal(b1-3)GlcNAc(b1-3)Gal(b1-4)[Fuc(a1-3)]GlcNAc(b1-6)[Gal(b1-3)GlcNAc(b1-3)]Gal(b1-4)Glc
# Summary of the method: as §1
# [8] = molecular target: Gal(b1-3)[Fuc(a1-4)]GlcNAc(b1-2)Man(a1-3)[Gal(b1-3)[Fuc(a1-4)]GlcNAc(b1-2)Man(a1-6)]Man(b1-4)GlcNAc(b1-4)GlcNAc
# Summary of the method: as §1
# [9] = molecular target: Gal(b1-3)[Fuc(a1-4)]GlcNAc(b1-3)Gal(b1-3)[Fuc(a1-4)]GlcNAc
# Summary of the method: as §1
# [10] = molecular target: Gal(b1-3)[Neu5Ac(b2-6)]GalNAc
# Summary of the method: as §1
# [11] = molecular target: Gal(b1-4)GlcNAc(b1-2)Man(a1-3)Man(b1-4)GlcNAc(b1-4)GlcNAc
# Summary of the method: as §1
# [12] = molecular target: Gal(b1-4)GlcNAc(b1-2)Man(a1-3)[Man(a1-6)]Man(b1-4)GlcNAc(b1-4)GlcNAc
# Summary of the method: as §1
# [13] = molecular target: Gal4S(b1-4)GlcNAc
# Summary of the method: as §1
# [14] = molecular target: Glc(a1-4)Glc
# Summary of the method: as §1
# [15] = molecular target: GlcA(b1-3)GlcNAc
# Summary of the method: as §1
# [16] = molecular target: GlcA(b1-6)Gal
# Summary of the method: as §1
# [17] = molecular target: GlcNAc(a1-3)Gal(b1-4)GlcNAc
# Summary of the method: as §1
# [18] = molecular target: GlcNAc(a1-4)Gal(b1-4)GlcNAc(b1-3)Gal(b1-4)Glc
# Summary of the method: as §1
# [19] = molecular target: GlcNAc(a1-6)Gal(b1-4)GlcNAc
# Summary of the method: as §1
# [20] = molecular target: GlcNAc(b1-2)Gal(b1-3)GalNAc
# Summary of the method: as §1
# [21] = molecular target: GlcNAc(b1-4)GlcNAc(b1-4)GlcNAc
# Summary of the method: as §1
# [22] = molecular target: Kdn(a2-6)Gal(b1-4)GlcNAc
# Summary of the method: as §1
# [23] = molecular target: Man(a1-3)[Man(a1-6)]Man(b1-4)GlcNAc(b1-4)GlcNAc
# Summary of the method: as §1
# [24] = molecular target: Neu5Ac(a2-3)Gal(b1-4)GlcNAc(b1-2)Man(a1-3)[Neu5Ac(a2-6)Gal(b1-4)GlcNAc(b1-2)Man(a1-6)]Man(b1-4)GlcNAc(b1-4)GlcNAc
# Summary of the method: as §1
# [25] = molecular target: Neu5Ac(a2-3)Gal(b1-4)[Fuc(a1-3)]GlcNAc(b1-3)Gal(b1-4)[Fuc(a1-3)]GlcNAc(b1-3)Gal(b1-4)[Fuc(a1-3)]GlcNAc
# Summary of the method: as §1
# [26] = molecular target: Neu5Ac(a2-6)Gal(b1-4)GlcNAc(b1-3)GalNAc
# Summary of the method: as §1
# [27] = molecular target: Neu5Ac(a2-6)GlcNAc(b1-4)GlcNAc(b1-4)GlcNAc
# Summary of the method: as §1
# [28] = molecular target: Neu5Ac9Ac(a2-6)Gal(b1-4)GlcNAc
# Summary of the method: as §1
# [29] = molecular target: Neu5Gc(a2-3)Gal(b1-4)Glc
# Summary of the method: as §1
binder,measurement,setting,value
B1,glycan array binding signal (z-score),[1],-0.219
same,glycan array binding signal (z-score),[2],0.065
same,glycan array binding signal (z-score),[3],-0.056
same,glycan array binding signal (z-score),[4],-0.2
same,glycan array binding signal (z-score),[5],-0.218
same,glycan array binding signal (z-score),[6],-0.215
same,glycan array binding signal (z-score),[7],-0.158
same,glycan array binding signal (z-score),[8],1.29
same,glycan array binding signal (z-score),[9],-0.139
same,glycan array binding signal (z-score),[10],2.02
same,glycan array binding signal (z-score),[11],-0.199
same,glycan array binding signal (z-score),[12],-0.229
same,glycan array binding signal (z-score),[13],-0.075
same,glycan array binding signal (z-score),[14],2.23
same,glycan array binding signal (z-score),[15],1.78
same,glycan array binding signal (z-score),[16],0.693
same,glycan array binding signal (z-score),[17],1.66
same,glycan array binding signal (z-score),[18],-0.095
same,glycan array binding signal (z-score),[19],1.42
same,glycan array binding signal (z-score),[20],2.98
same,glycan array binding signal (z-score),[21],0.095
same,glycan array binding signal (z-score),[22],-0.144
same,glycan array binding signal (z-score),[23],-0.231
same,glycan array binding signal (z-score),[24],-0.29
same,glycan array binding signal (z-score),[25],0.379
same,glycan array binding signal (z-score),[26],-0.219
same,glycan array binding signal (z-score),[27],-0.222
same,glycan array binding signal (z-score),[28],-0.263
same,glycan array binding signal (z-score),[29],-0.252

# — the supplement of paper PMC8728848
